# T cruzi growth-1: blocks T. cruzi growth in NIH3T3 culture; T. cruzi beta-gal in NIH3T3, GalScreen luminescence, 90 h; inhibition, % at 8.34 µM; actives 5.9% (n = 77,000); AID 624255;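 active means mean inhibition above about 93%, with at least 55% of replicates each passing it, limit read from the data, passing the limit was not always enough; inconclusive means only one of those two conditions holds; inactive means neither condition holds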
# Pf Dd2 inh: inhibitors of Plasmodium falciparum Dd2 growth; actives 2.3% (n = 94,000); activity change, % at 10 µM; P. falciparum Dd2 growth, SYBR Green, 72 h; stronger effect = lower value; in the data active means activity change below about -80%; inconclusive means no clear call, values can overlap the other calls
# C diff growth: blocks growth of Clostridium difficile. Clostridium difficile clinical isolate growth, OD600, 24 h; stronger effect = lower value. growth activity, negative = inhibition, % at 16 µg/mL (by protocol). actives 0.25% (n = 86,000). AID 1259249;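 active means mean growth activity at or below -80% and every replicate also at or below -80%; inconclusive means mean at or below -80% but some replicate above -80%; inactive means mean growth activity above -80%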;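 further: 0% = DMSO wells and -100% = levofloxacin 16 µg/mL wells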
# T cruzi growth-2: blocks T. cruzi growth in NIH3T3 host cells; T. cruzi beta-gal in NIH3T3, GalScreen luminescence, 90 h; inhibition, % at 8.35 µM; shares compounds with T cruzi growth-1; actives 72% (n = 5,600);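 active means mean replicate inhibition above about 95% and at least 55% of replicates individually reaching it, limit read from the data; inconclusive means only one of the two criteria is met; inactive means neither criterion is met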
# T cruzi growth-3: blocks T. cruzi growth in NIH3T3 host cells; shares compounds with T cruzi growth-1; AID 651740; actives 21% (n = 5,600); T. cruzi beta-gal in NIH3T3, GalScreen luminescence, 90 h; inhibition, % at 2.09 µM;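 active means mean inhibition above about 95%, with at least 55% of replicates also reaching it, limit read from the data; inconclusive means meets just one of the two conditions; inactive means meets neither condition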;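 further: plate controls were neutral control median for no effect and positive control median for full effect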
# 3T3 cytotox: cytotoxicity in mouse NIH/3T3 fibroblasts. shares compounds with T cruzi growth-1. NIH/3T3 viability, CellTiter-Glo ATP luminescence, 90 h. cytotoxicity (signal decrease), % at 8.35 µM. actives 14% (n = 5,600). AID 651742;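 active means mean signal decrease across replicates above about 35% based on untreated-well scatter, with enough replicates individually passing, limit read from the data; inconclusive means no rule stated though some were filed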;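 further: 0% = median of neutral control wells and 100% = median of positive control wells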
# NIH3T3 tox 2: cytotoxicity in mouse NIH/3T3 fibroblasts; shares compounds with T cruzi growth-1; NIH/3T3 viability, CellTiter-Glo ATP luminescence, 90 h; inhibition, % at 24.9 µM; actives 56% (n = 5,600);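 active means mean loss of cell viability signal at or above a set limit, and enough replicates individually reaching it; inconclusive means meets only the mean limit or only the replicate share; inactive means meets neither condition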;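 further: 0% = median of neutral control wells and 100% = median of positive control wells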
# * hit, by the source's call; ? = inconclusive; · = no result given. The list is not random: actives were taken first. Their share in the collection is about 6.7%.
SMILES,T cruzi growth-1,Pf Dd2 inh,C diff growth,T cruzi growth-2,T cruzi growth-3,3T3 cytotox,NIH3T3 tox 2
COc1ccc(-c2cn(CC[C@@H]3CC[C@@H](NS(=O)(=O)c4ccccc4C)[C@@H](CO)O3)nn2)cc1,-7,-2,-2,·,·,·,·
COCCNC(=O)C[C@H]1CC[C@H]2[C@@H](COc3ccc(NC(=O)c4cnccn4)cc3C(=O)N2C)O1,14,-5,-3,·,·,·,·
C[C@H](CO)N1C[C@H](C)[C@@H](CN(C)Cc2ccccc2)Oc2ccc(NS(=O)(=O)c3ccc(Cl)cc3)cc2CC1=O,95,-58,-1,·,·,·,·
C/C=C/c1ccc2c(c1)O[C@H](CN(C)Cc1ccccc1)[C@@H](C)CN([C@H](C)CO)S2(=O)=O,86,-26,7,·,·,·,·
CC(C)C#Cc1ccc2c(c1)O[C@H](CN(C)C(=O)c1ccccc1)[C@@H](C)CN([C@H](C)CO)S2(=O)=O,115*,-65,-2,105*,61,0,30*
Cc1noc(C)c1S(=O)(=O)Nc1ccc2c(c1)C(=O)N([C@H](C)CO)C[C@H](C)[C@@H](CN(C)Cc1ccc(C(=O)O)cc1)OCCCC[C@@H](C)O2,21,28,-4,·,·,·,·
C[C@@H]1CN([C@@H](C)CO)C(=O)c2cc(NC(=O)C3CCCCC3)ccc2O[C@@H](C)CCCCO[C@H]1CN(C)Cc1ccccc1,109*,-63,-9,108*,85,-18,45*
O=C(C[C@H]1CC[C@H]2[C@@H](COC[C@H](O)CN2Cc2cccc(Cl)c2)O1)NCC1CCCCC1,81,·,-12,·,·,·,·
C[C@H]1CN([C@@H](C)CO)C(=O)c2cccc(NC(=O)c3ccncc3)c2O[C@@H]1CN(C)Cc1ccc(-c2ccccc2)cc1,?,-44,-38,85,89,17,47*
COc1ccc2c3c(n(C)c2c1)[C@@H](CO)N(C(=O)c1ccccc1)CC31CN(Cc2ccccc2OC)C1,·,6,·,·,·,·,·
COCC#Cc1cnc2c(c1)C(=O)N([C@H](C)CO)C[C@H](C)[C@@H](CN(C)S(C)(=O)=O)O2,-86,26,1,·,·,·,·
C[C@H](CO)N1C[C@H](C)[C@H](CN(C)Cc2ccc(C(=O)Nc3ccccc3N)cc2)Oc2c(NC(=O)Nc3cccc4ccccc34)cccc2C1=O,·,?,3,·,·,·,·
COc1ccc(CN2CC3(C2)CN(C(=O)Nc2ccc(F)cc2)[C@@H](CO)c2[nH]c4cc(OC)ccc4c23)cc1,·,-71,7,·,·,·,·
C[C@@H]1CN([C@@H](C)CO)S(=O)(=O)c2ccc(C#Cc3ccccc3)cc2O[C@H]1CN(C)S(=O)(=O)c1ccccc1F,124*,?,8,109*,88,41*,47*
N#C[C@@H]1[C@@H](c2ccc(C3=CCCCC3)cc2)[C@H](CO)N1C(=O)NC1CCCC1,·,-80,4,·,·,·,·
COc1ccccc1-c1ccc2c(c1)O[C@@H](CN(C)C(=O)c1ccncc1)[C@@H](C)CN([C@H](C)CO)S2(=O)=O,105*,-1,2,94,76,4,?
CCCC#Cc1ccc2c(c1)O[C@@H](CN(C)C(=O)NCCC)[C@@H](C)CN([C@H](C)CO)S2(=O)=O,40,-40,-3,·,·,·,·
COc1ccc(NC(=O)Nc2cccc3c2O[C@@H](CN(C)Cc2ccc(C(F)(F)F)cc2)[C@H](C)CN([C@H](C)CO)C3=O)cc1,-1,-6,6,·,·,·,·
C[C@@H]1CN([C@@H](C)CO)S(=O)(=O)c2ccc(C#Cc3ccccc3)cc2O[C@H]1CN(C)C(=O)CN(C)C,102*,-67,0,100*,60,7,103*
N#C[C@H]1[C@@H](c2ccc(-c3ccc(F)cc3)cc2)[C@H](CO)N1C(=O)Cc1ccccc1,?,-7,6,106*,61,17,77*
O=C(Nc1ccccc1F)N1CCCCN2[C@H](C1)[C@H](c1ccc(-c3cccnc3)cc1)[C@@H]2CO,104*,20,-13,?,-7,-11,-12
CC(C)NC(=O)N1CC(=O)N2[C@H](CO)[C@@H](c3ccc(C#CCN(C)C)cc3)[C@@H]2C1,·,36,3,·,·,·,·
C[C@H](CO)N1C[C@H](C)[C@H](CN(C)S(=O)(=O)c2cccs2)Oc2c(NC(=O)Nc3cccc4ccccc34)cccc2C1=O,67,-22,·,·,·,·,·

# Screening results as filed in PubChem BioAssay.
